MARV entry inh – Marburg virus entry inhibition; Marburg virus pseudotyped entry inhibition, cell reporter; Potency, µM (doses to about 37.8 µM), for the others: top-dose activity change, negative = inhibition, usual class: inhibitors; 300,000 tested, 1.8% active; calls by dose curve; tested in HEK293 cells
Vaccinia Venus – inhibitors of vaccinia virus (Venus reporter). Potency, µM (top dose mostly 36.5 µM), inactives show at the highest dose activity change, negative = inhibition, usual class: inhibitors. Vaccinia virus Venus reporter expression, fluorescence. AID 720580. 330,000 tested, 0.46% active; calls by dose curve; tested in A549 cells; also: nearly all actives have a fitted effect of over 30% in size
Sm TGR inh – inhibitors of Schistosoma mansoni thioredoxin glutathione reductase | purified TGR, DTNB reduction, TNB absorbance 405 nm | 360,000 tested, 3% active | Q962Y6 | Potency, µM (series often up to 114 µM), for the others: at the top dose activity change, negative = inhibition, most hits filed as inhibitors | AID 485364; active = well fitted inhibition curve with a large enough effect; inconclusive = small, poorly fitted or top-dose-only effect; inactive = no such curve, though single readings can be large or run the other way; also: nearly all actives have a fitted effect of over 60% in size
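Kinetic colorimetric format: TGR-catalysed, NADPH-driven DTNB reduction monitored via TNB absorbance. Enzyme dispensed at 20 nM; compound exposure 15 min at room temperature before reaction start.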
FMDV antiviral – blocks foot and mouth disease virus; FMDV antiviral cell-based qHTS; Potency, µM (series often up to 57.9 µM), inactives show at the top dose activity change, negative = inhibition, most hits filed as inhibitors; 410,000 tested, 1.2% active; AID 1159524; calls by dose curve; tested in HEK293T cells; also: read-out not given here; nearly all actives have a fitted effect of over 45% in size
Lassa entry inh – inhibitors of Lassa virus binding or cell entry; Lassa virus pseudotype entry inhibition, cell reporter; Potency, µM (highest dose often 37.9 µM), inactives show at the highest dose activity change, negative = inhibition, actives largely listed as inhibitors; 300,000 tested, 1.2% active; calls by dose curve; tested in HEK293 cells; also: nearly all actives have a fitted effect of over 50% in size
VACV mCherry inh – inhibitors of vaccinia virus infection (mCherry reporter signal); Vaccinia virus mCherry reporter infection, fluorescence; AID 720579; 310,000 tested, 0.63% active; Potency, µM (titrated, usually from 36.5 µM), inactives show at the top dose activity change, negative = inhibition, most hits filed as inhibitors; calls by dose curve; tested in A549 cells; also: nearly all actives have a fitted effect of over 35% in size
The depositor's hits bear a star; i = inactive; ? = inconclusive; . = not tested or not shown; [ ] = dose if it differs, or a comment. The list is not random: actives were taken first. Their share in the collection is about 5.4%. % is scaled to controls: 0 for no effect and ±100 for the full control effect; potency is read from the fitted curve at half-maximal effect.

SMILES	MARV entry inh	Vaccinia Venus	Sm TGR inh	FMDV antiviral	Lassa entry inh	VACV mCherry inh
CCN(CC)c1ccc(/C=N/NC(=O)c2ccco2)cc1	7.3µM*	-25%	-19%	-37%	4.5µM*	-28%
O=C(NCC(c1cccnc1)N1CCc2ccccc21)c1ccc(F)c(F)c1 (configuration not stated)	.	-10%	3%	-19%	-7%[46.1 µM]	-15%
Cc1ccc(N)cc1C	.	-4%	.	-30%	.	i
O=C1N[C@@H](Cc2c[nH]c3ccccc23)C(=O)N[C@H]1Cc1c[nH]c2ccccc12	.	.	.	-8%	.	.
CC(c1ccon1)N(C)C(=O)c1cnn(-c2ncc3c(n2)-c2ccccc2CC3)c1C1CC1 (configuration not stated)	.	-23%	.	25%	.	-20%
S=C(NCc1cccs1)Nc1ccccc1Cl	0%	-18%	11µM*	38%	-2%	-26%
Cc1c(C(=O)Nc2ccc(F)cc2)oc2ccc(S(=O)(=O)N3CCC4(CC3)OCCO4)cc12	5.8µM*	.	6%	22µM*	?	.
O=C(c1cccc(S(=O)(=O)N2CCN(c3ccc(F)cc3)CC2)c1)N1CCCC(C(F)(F)F)C1 (configuration not stated)	7.9µM*	-28%	-5%	?	?	?
CCOc1ccc(S(=O)(=O)NC(C)(C)C)cc1-c1nc2c(C(C)(C)C)nn(C)c2c(=O)[nH]1	?	?	0%	.	21µM*	?
O=C(/C=C/c1ccccc1)NCc1ccc2c(c1)OCO2	7%[46.1 µM]	0%	2%	24%	-21%[46.1 µM]	-1%
Fc1ccccc1CN1CCN(c2ncccn2)CC1	5%	?	-4%	-4%	8%	-4%
CN(Cc1cc(=O)n2ccsc2n1)C1CCCCC1	-17%	0%	32µM*	-20%	18%	i
CC(=O)Nc1ccc(S(=O)(=O)O)c2cc(S(=O)(=O)O)c(N=Nc3ccc(N=Nc4ccc(S(=O)(=O)O)cc4)c4ccc(S(=O)(=O)O)cc34)c(O)c12	.	-19%	.	.	.	-19%
O=C(COc1cccc2c1CCN(Cc1ccccc1F)C2=O)N1CCCCC1	?	-11%	89µM*	-16%	-19%	i
O=C(CCn1cccn1)Nc1ccc(Br)cc1F	.	-13%	-2%	13%	?	-12%
COc1ccc2[nH]c(=O)c(CN(C(=O)c3cccc(Cl)c3)c3ccccc3OC)cc2c1	5%[46.1 µM]	-23%	3%	-8%	1%[46.1 µM]	-26%
Cc1cccc(N(C)S(=O)(=O)c2nnc(NC(=O)C3CCCCC3)s2)c1	.	-15%	2%	4%	?	-19%
O=C(O)c1ccc2c3n(nc2c1)-c1ccc(Cl)cc1CO3	.	-19%	18%	7.9µM*	.	i
Nc1nonc1C(=O)N/N=C/c1ccc([N+](=O)[O-])o1	?	?	20µM*	-30%	?	?
CCc1ccc2nc(N(CCCN(C)C)C(=O)c3ccc(S(=O)(=O)N4CCCc5ccccc54)cc3)sc2c1	?	?	-4%	?	13µM*	?
COC(=O)C1C2C=CC3(CN(Cc4ccco4)C(=O)C13)O2 (configuration not stated)	4%	-1%	28µM*	-22%	0%	-11%
Cc1ccc(CNC(=O)CCC2CCCN(C(=O)c3ccc4c(c3)OCO4)C2)o1 (configuration not stated)	-4%[46.1 µM]	-10%	14µM*	29%	-5%	i
CC[C@H](CC[C@@H](C)[C@H]1CC[C@H]2[C@@H]3CC=C4C[C@@H](O)CC[C@]4(C)[C@H]3CC[C@]12C)C(C)C	.	0%	.	-10%	.	i
COc1ccc(/C=N\NC(=O)CCN2CCN(c3ccccc3)CC2)cc1OC	?	20%	7%	-5%	-22%	6%
O=[S+]1([O-])N[C@@H]2Cc3ccccc3[C@@H]2Oc2cc(Br)ccc21	.	.	.	.	-3%[46.1 µM]	.
SMILES	MARV entry inh	Vaccinia Venus	Sm TGR inh	FMDV antiviral	Lassa entry inh	VACV mCherry inh
Cc1ccc(/C=C2\C(=O)NC(=S)N(c3ccccc3F)C2=O)s1	?	i	7.9µM*	?	?	466%
CC(=O)Nc1cc(C(=O)Nc2ccc3c(c2)N(C)C(=O)c2ccccc2S3)ccc1C	.	-12%	-3%	-21%	-9%[46.1 µM]	-9%
CCn1c(CNC(=O)c2ccc(OC)cc2)nnc1SCC(=O)Nc1ccc(F)cc1	?	-5%	-7%	0%	7%[46.1 µM]	-3%
Fc1ccc(-c2noc(-c3ccc4c(c3)CCO4)n2)cc1	?	-6%	13%	-44%	10µM*	i
COc1ccc(NC(=O)CCn2c(-c3ccc(F)cc3)cc(C(C)=O)c2C)c(OC)c1	.	0%	2%	-18%	?	-13%
COc1cc(C(=S)N2CCCC2)ccc1OS(=O)(=O)c1ccc(NC(C)=O)cc1	-24%	.	-2%	20µM*	16µM*	.
Cc1ccc(/C=N/NC(=O)c2ccccn2)s1	6.5µM*	-13%	-7%	-46%	?	i
N#CC1=C2SCN(c3ccccc3)CN2C(=O)CC1c1cccs1 (configuration not stated)	1%	-6%	?	-13%	-3%	-17%
N#CC1=C2SCN(c3ccccc3)CN2C(=O)CC1c1c(Cl)cccc1Cl (configuration not stated)	1%	-11%	0%	-23%	.	-11%
COc1ccc(CNC(=O)Cn2c(=O)oc3cc(S(=O)(=O)N4CCCCCC4)ccc32)cc1	.	-9%	10%	-5%	?	-12%
CC(=O)Nc1cc(-c2cccnc2)cn2c(-c3cccc(C(F)(F)F)c3)cnc12	.	13µM*	.	-12%	.	10µM*
CCOC(=O)C1CCN(CC(=O)Nc2c(C(=O)OC)[nH]c3ccc(Cl)cc23)CC1	10µM*	-5%	7%	?	?	-1%
COc1ccc(CN2CCCC(n3cc(C(=O)NC4CCCC4)nn3)C2)c2ccccc12 (configuration not stated)	.	-19%	.	-6%	.	i
CC(=O)N1c2ccc(S(=O)(=O)NCc3ccc(Cl)cc3)cc2CC1C (configuration not stated)	.	-18%	0%	-7%	9%[46.1 µM]	-10%
